# Rows were chosen to be rich in hits. Some 2.7% of all compounds tested hit in one or more screens of this group.
# CFTR F508del cor – CFTR F508del correction in bronchial cells | 0.36% of 350,000 active | activity (quench increase), % at 7.58 µM | CFBE cells, YFP halide quenching; stimulated with forskolin plus potentiator P3; % fluorescence drop versus neutral controls;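 active = mean added fluorescence quench of at least 8% versus neutral control, with both replicates also reaching 8%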;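 also: cells transiently co-express mutant CFTR-F508del with the halide-sensitive YFP; corrector assay measuring rescue of mutant channel to the surface after 24 h compound exposure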
# Env fusion inh – inhibitors of HIV Env-mediated cell fusion; HeLa-JRFL Env/CEM21 cell fusion, luciferase; inhibition, % at 12.3 µM; 1.1% of 360,000 active; AID 651610;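 active = mean replicate inhibition score of at least 50 and every replicate individually at or above 50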;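 also: 0% = plate neutral controls and 100% = maraviroc near 300 nM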
# PAX8 inh HTS – lowers PAX8-driven luciferase in RMG-I cells. RMG-I TPO-luciferase reporter, SteadyGlo, 24 h. inhibition, % at 12.6 µM. 1.2% of 360,000 active. AID 652154;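 active = mean replicate inhibition at least 60% with every replicate also reaching 60%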;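 also: luciferase light reporting Pax8 driven TPO promoter activity; plate controls were median of neutral control wells for no effect and mitoxantrone controls for full effect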
# EWS-Fli inh – blocks EWS/Fli oncoprotein-driven transcription; A673 NR0B1-luciferase reporter, viability-normalised; inhibition, % at 12.6 µM; 0.67% of 350,000 active;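 active = mean inhibition of at least 50% after viability correction, with every replicate also passing that limit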;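 also: firefly luciferase signal divided by Alamar Blue viability fluorescence both relative to DMSO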
# PGC1a acetyl inh – lowers PGC1a acetylation signal in U2OS cells; AlphaScreen anti-acetyl-lysine; with virally co-expressed GCN5 acetyltransferase; inhibition, % at 15.6 µM; 0.17% of 350,000 active;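 active = every replicate shows inhibition of at least 40%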;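 also: 0% = neutral control wells and 100% = positive control wells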
# INS-1E GSIS act – primary screen for activators of insulin secretion dependent on glucose, INS-1E cells, GLuc reporter luminescence; activation, % at 16.6 µM; 0.61% of 370,000 active; AID 743287; INS-1E GLuc reporter insulin secretion, 2-3 h;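 active = lowest replicate activation of at least 40%, so every replicate reaches that level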;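 also: 0% = median of neutral control wells and 100% = median of IBMX positive control wells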
# * hit, by the source's call; i = inactive; ? = inconclusive; / = no result given; [ ] = dose if it differs, or a comment.
SMILES,CFTR F508del cor,Env fusion inh,PAX8 inh HTS,EWS-Fli inh,PGC1a acetyl inh,INS-1E GSIS act
Cc1cc(C)nc(NS(=O)(=O)c2ccc(NS(=O)(=O)c3ccccc3)cc2)n1,0.6,/,/,10.0,10.9,13.2
CCN(CCC(=O)O)c1ccccc1,/,/,/,/,9.7,63.3*
Cc1ccc(S(=O)(=O)Nc2ccc3c(c2)CC(=O)N([C@H](C)CO)C[C@H](C)[C@H](CN(C)Cc2ccc(C(F)(F)F)cc2)O3)cc1,?,29.1[16.7 µM],22.7,8.7,7.1,4.5
NNc1nc(-c2ccccc2)c2ccccc2n1,-1.9,-11.4,0.4,-3.4,/,44.2*
O=C(CCN1C(=O)/C(=C\c2ccccc2)SC1=S)N1CCCCC1,-0.6,-2.1,-5.8,-9.6,-7.4,3.6
COc1ccccc1CNC(=O)C[C@@H]1CC[C@H]2[C@@H](COC[C@@H](O)CN2Cc2cccc(-c3ccncc3)c2)O1,1.7,18.0[16.7 µM],6.6,10.9,2.6,5.7
C[C@H](CO)N1C[C@H](C)[C@H](CN(C)Cc2ccc(-c3ccccc3)cc2)Oc2ccc(NS(=O)(=O)c3ccc(F)cc3)cc2CC1=O,1.1,0.9[16.7 µM],112.8*,-14.3,-6.0,-7.1
O=C(C[C@@H]1CC[C@@H]2[C@H](COC[C@H](O)CN2C(=O)c2cnccn2)O1)NCc1ccc(Oc2ccccc2)cc1,-1.2,/,/,/,-2.3,-4.3
C[C@@H]1CN([C@@H](C)CO)S(=O)(=O)c2ccc(-c3ccccc3)cc2O[C@@H]1CN(C)S(=O)(=O)c1ccccc1F,3.4,43.3[16.7 µM],43.8,9.7,5.2,-3.2
Cc1ccc(/C=C2\SC(=S)N(CCC(=O)N3CCCCC3)C2=O)cc1,2.4,-10.3,5.7,-13.5,/,13.1
COc1ccc(-c2cn[nH]c2-c2ccc(OC)cc2O)cc1,-2.5,58.3*,-22.3,-18.5,/,3.4
COc1ccccc1S(=O)(=O)N1CC[C@@H]2[C@@H](CO)Nc3ccc(-c4ccccc4)cc3[C@@H]21,-0.4,/,70.1*,7.3,-1.2,8.5
Cc1cc(-c2ccc(S(=O)(=O)N3CCN(C)CC3)s2)on1,-3.4,5.2,-2.9,-1.4,3.0,42.6*
C[C@@H]1CCCCO[C@@H](CN(C)S(=O)(=O)c2ccc(Cl)cc2)[C@@H](C)CN([C@H](C)CO)C(=O)c2cc(NS(=O)(=O)c3ccc(F)cc3)ccc2O1,4.5,-15.7[16.7 µM],-9.6,-12.3,3.8,13.4
CO[C@@H]1CN(C)C(=O)c2cc(NC(=O)c3ccc(-c4ccccc4)cc3)ccc2OC[C@@H](C)NC[C@@H]1C,-8.0,/,12.5,74.9*,-16.3,9.7
O=C([C@@H]1[C@@H](CO)[C@@H]2Cn3c(ccc(-c4ccncc4)c3=O)[C@@H]2N1CCC(F)(F)F)N1CCCCC1,1.4,/,1.1,-4.3,-1.5,8.2
Cc1cccc(OCc2nc(-c3cccnc3)no2)c1,0.4,/,91.7*,-38.3,-2.6,2.7
Cc1cc(C)c(C#N)c(SCc2nnc(-c3ccccc3[N+](=O)[O-])o2)n1,1.3,-175.1,-192.4,-63.7,4.6,-4.9
Cc1ccc(C(=O)O/N=C(\N)c2ccccn2)c(Cl)c1,2.5,85.1*,105.1*,85.7*,/,-14.4
COc1cc(C(=O)O)ccc1OCc1ccccc1,-0.4,-12.8,-8.7,-2.7,/,55.4*
Cc1cc(OCCCN2CCC(C(O)(c3ccccc3)c3ccccc3)CC2)ccc1Br,1.9,0.0,1.1,29.0,/,476.8*
O=C(Nc1ccc(F)cc1)N[C@H]1CC[C@H](CC(=O)N2CCOCC2)O[C@H]1CO,-1.5,-6.6[16.7 µM],1.0,-4.1,-1.9,4.6
Clc1ccc(/C=N/NC2=Nc3cccc4cccc2c34)cc1,/,-212.1,-44.8,/,/,98.4*
O=C(Nc1nc(-c2ccccc2)cs1)C1CCCN(S(=O)(=O)c2ccccc2)C1 (stereo not given),/,96.6*,/,/,-1.1,-1.1
CC(C)C#Cc1cnc2c(c1)C(=O)N([C@@H](C)CO)C[C@@H](C)[C@@H](CN(C)C(=O)c1cnccn1)O2,1.6,-3.8[16.7 µM],/,-15.2,-6.2,11.4
SMILES,CFTR F508del cor,Env fusion inh,PAX8 inh HTS,EWS-Fli inh,PGC1a acetyl inh,INS-1E GSIS act
Cc1ccc(S(=O)(=O)N(C)C[C@@H]2OCCCC[C@@H](C)Oc3ccc(NS(C)(=O)=O)cc3C(=O)N([C@H](C)CO)C[C@H]2C)cc1,2.0,-8.6[16.7 µM],-2.3,1.5,3.1,1.4
O=C(Nc1ccccc1F)N[C@@H]1CC[C@@H](CCNS(=O)(=O)c2ccccc2)O[C@H]1CO,-1.8,-2.4[16.7 µM],15.1,-3.4,16.6,-4.2
O=C(C[C@@H]1C/C=C/CC[C@H](Cc2ccc(F)cc2)C(=O)O[C@H](c2ccccc2)CNC1=O)NCCO,1.3,66.9*,-94.5,3.6,/,-7.9
CCC(=O)N1CCN(c2ccc(NC(=O)c3ccc([N+](=O)[O-])o3)cc2Cl)CC1,3.9,i,99.0*,?,29.8,-5.6
COc1ccc(CN(C)C[C@H]2Oc3ccc(NC(=O)Nc4ccc(C(F)(F)F)cc4)cc3C(=O)N([C@@H](C)CO)C[C@@H]2C)cc1,-1.7,-5.5[16.7 µM],/,3.3,7.9,-21.9
N/C(=N\OC(=O)COc1ccc(Cl)cc1Cl)c1cccnc1,/,/,-100.0,/,-0.6,59.9*
COc1ccc(C(Nc2cccc([N+](=O)[O-])c2)P(=O)(OC(C)C)OC(C)C)cc1 (stereo not given),4.9,57.0*,8.4,6.5,-4.1,-40.4
O=C(C[C@@H]1CC[C@@H]2NC[C@H](O)COC[C@H]2O1)NCc1ccc(Oc2ccccc2)cc1,-1.3,-0.2[16.7 µM],0.1,-2.3,0.2,5.4
CCOC(=O)C1CCCN(C(=O)c2cc3c(C)nc4ccccc4c3o2)C1 (stereo not given),/,56.2*,/,/,-2.9,14.6
COCC(=O)N1[C@@H](CO)[C@H](c2ccc(-c3ccccc3)cc2)C12CN(C(C)=O)C2,-4.7,/,-5.6,1.0,1.8,0.7
CCOC(=O)c1[nH]cnc1C(=O)N[C@@H](C)c1ccccc1,1.0,0.6,-31.6,-1.1,/,15.6
Cc1ccc(CNC(=O)CSc2nnc3n2CCCCC3)cc1,2.8,/,-0.4,4.3,6.5,-0.2
O=C(CC1CC1)N1CC2(C1)[C@H](c1ccccc1)[C@@H](CO)N2Cc1ccccc1,2.2,/,/,2.8,13.2,0.6
COC/C=C/C1=CC2=CC(=O)C(C)(OC(=O)c3cnc4ccccc4n3)C(=O)C2=CN1CC1CC1 (stereo not given),/,/,/,/,3.2,/
Cc1ccc(S(=O)(=O)CCC(=O)OCC(=O)c2cc(C)ccc2C)cc1,4.1,-3.3,-6.0,0.3,/,5.2
COc1ccccc1CNC(c1ccccc1)c1ccccc1,3.2,10.1,9.1,10.5,4.9,6.8
